Results on 7 compounds are retold here after PubChem BioAssay (NCI).

What all share (experiment): NCI-60 one-dose screen, 48 h (100 = growth as untreated, 0 = no growth, -100 = all killed)
One experiment concerns MOLT-4 leukemia. The note with it: 10 µM.
The next experiment deals with RPMI-8226 leukemia. The note with it: 10 µM.
A further experiment has as its system OVCAR-8 ovarian. The settings on record: 10 µM.
In another experiment the test system is OVCAR-5 ovarian. The note with it: 10 µM.
The test system of a further experiment is OVCAR-4 ovarian. The settings on record: 10 µM.
A further experiment concerns SK-OV-3 ovarian. The note with it: 10 µM.
The subject of another experiment is IGROV1 ovarian. The note with it: 10 µM.
Another experiment concerns OVCAR-3 ovarian. The note with it: 10 µM.
The next experiment has as its system HS 578T breast. The note with it: 10 µM.
The subject of another experiment is NCI/ADR-RES ovarian. The settings on record: 10 µM.
A further experiment deals with T-47D breast. The note with it: 10 µM.
The next experiment relates to MDA-MB-435 melanoma. The settings on record: 10 µM.
A further experiment concerns SW-620 colon. The settings on record: 10 µM.
The test system of another experiment is HCT-116 colon. The note with it: 10 µM.
For a further experiment, the system named is HCC-2998 colon. The settings on record: 10 µM.
A further experiment relates to KM12 colon. The settings on record: 10 µM.
A further experiment concerns SR leukemia. The note with it: 10 µM.
The test system of another experiment is BT-549 breast. The settings on record: 10 µM.
Another experiment concerns MCF7 breast. The settings on record: 10 µM unless noted.

“And” between values parts separate entries of the source, which are not always exact repeats. Equal entries are not always repeated. Compounds without any hit were thinned out: in the full panel of roughly 83,000, 20% have a hit.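 The endpoint reported here, percent growth, reads 100 for growth as untreated, 0 for no net growth and -100 for all cells dead.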 The source made the active and inactive calls. The calls were made as follows: active = growth percent below 10; inactive = the rest.

As for `O=c1[nH]c2ccccc2n1C1CCN(CCCC(c2ccc(F)cc2)c2ccc(F)cc2)CC1`, the growth with MOLT-4 leukemia was -34% (active) and 15.3% (inactive); in the experiment on RPMI-8226 leukemia, 11.2% (inactive) and 0.602% (active); with OVCAR-8 ovarian, 44.3% (inactive); with OVCAR-5 ovarian, 38.3% (inactive); with OVCAR-4 ovarian, 55.6% (inactive) and 70.2% (inactive); with SK-OV-3 ovarian, 85.8% (inactive) and 78.4% (inactive). The growth was 71.3% (inactive) and 55.5% (inactive) with IGROV1 ovarian; -74.2% (active) and 39.5% (inactive) in the experiment on OVCAR-3 ovarian; 55.2% (inactive) and -34.7% (active) in the experiment with HS 578T breast; 48.3% (inactive) and 23.7% (inactive) with NCI/ADR-RES ovarian; 55.7% (inactive) and 10.2% (inactive) with T-47D breast; -81% (active) and 19% (inactive) with MDA-MB-435 melanoma. The growth is -21.1% (active) and 19.2% (inactive) in the experiment with SW-620 colon; -68.6% (active) and -39.9% (active) with HCT-116 colon; 7.86% (active) and -80.1% (active) in the experiment on HCC-2998 colon; -0.627% (active) and 25.7% (inactive) in the experiment on KM12 colon.
Turning to `COc1ccccc1/C=C/[N+](=O)[O-]`, the growth in the experiment with MOLT-4 leukemia was 53.3% (inactive); with SR leukemia it was -11.9% (active); with OVCAR-8 ovarian, 63.3% (inactive); in the experiment with OVCAR-5 ovarian, 85.6% (inactive); with SK-OV-3 ovarian it was 113% (inactive); in the experiment on IGROV1 ovarian, 53% (inactive). In addition, the growth with OVCAR-3 ovarian is 49.9% (inactive); in the experiment on HS 578T breast it was 79% (inactive); in the experiment on NCI/ADR-RES ovarian, 91.4% (inactive); in the experiment on T-47D breast, 50.7% (inactive); in the experiment on BT-549 breast, 82.4% (inactive); with MDA-MB-435 melanoma it was 39.3% (inactive). For the same compound, the growth in the experiment with SW-620 colon is 58.8% (inactive); with HCT-116 colon it was 36.2% (inactive); in the experiment on HCC-2998 colon it was 88.7% (inactive); with KM12 colon, 65.9% (inactive).
`COc1ccc2c(ccc3oc([N+](=O)[O-])cc32)c1`: the growth with MOLT-4 leukemia was -19% (active); with RPMI-8226 leukemia, 12.1% (inactive); with OVCAR-8 ovarian, 0.0755% (active); in the experiment with OVCAR-5 ovarian, 9.85% (active); with OVCAR-4 ovarian, 28.9% (inactive); with SK-OV-3 ovarian, -12.6% (active). The growth with OVCAR-3 ovarian was -13.9% (active); in the experiment on HS 578T breast, -7.73% (active); in the experiment with NCI/ADR-RES ovarian, 2.89% (active); in the experiment on T-47D breast, 15.3% (inactive); with BT-549 breast it was -35.1% (active); with MDA-MB-435 melanoma it was -77% (active). Further, the growth is 7.19% (active) in the experiment with SW-620 colon; 6.64% (active) in the experiment with MCF7 breast; 4.98% (active) in the experiment with HCT-116 colon; -59.3% (active) in the experiment on HCC-2998 colon; -5.99% (active) in the experiment with KM12 colon.
For `NC(=O)c1cc([N+](=O)[O-])c(Cl)c([N+](=O)[O-])c1Cl`, the growth in the experiment on MOLT-4 leukemia is -15.3% (active); with SR leukemia, -11.2% (active); in the experiment with OVCAR-8 ovarian it was -24.6% (active); in the experiment with OVCAR-5 ovarian, 78.2% (inactive); in the experiment on OVCAR-4 ovarian, -58.8% (active); with SK-OV-3 ovarian it was 101% (inactive). For the same compound, the growth was 27.6% (inactive) with IGROV1 ovarian; -97.4% (active) in the experiment with OVCAR-3 ovarian; 20.4% (inactive) in the experiment with NCI/ADR-RES ovarian; -36.7% (active) with T-47D breast; 11.1% (inactive) with MDA-MB-435 melanoma; -79.9% (active) in the experiment with SW-620 colon. In addition, the growth in the experiment with MCF7 breast is -44.4% (active); in the experiment with HCT-116 colon it was -39.2% (active); in the experiment with HCC-2998 colon, 39.2% (inactive); with KM12 colon it was 19.1% (inactive).
For `CCOP(=O)(OCC)/C(C#N)=C/c1ccc(Br)cc1`, the growth in the experiment with MOLT-4 leukemia is 92% (inactive); in the experiment with RPMI-8226 leukemia, 54.9% (inactive); in the experiment with OVCAR-8 ovarian it was 100% (inactive); in the experiment on OVCAR-5 ovarian it was 90.7% (inactive); with OVCAR-4 ovarian, 98.4% (inactive); in the experiment on SK-OV-3 ovarian it was 97.4% (inactive). The growth in the experiment with OVCAR-3 ovarian was 112% (inactive); in the experiment on HS 578T breast it was 100% (inactive); with NCI/ADR-RES ovarian, 107% (inactive); in the experiment with T-47D breast, 90.8% (inactive); in the experiment with MDA-MB-435 melanoma, 104% (inactive); with SW-620 colon it was 105% (inactive). Further, the growth with HCT-116 colon was 101% (inactive); in the experiment with HCC-2998 colon, 102% (inactive); in the experiment on KM12 colon, 109% (inactive).
For the compound `O=C(CBr)Nc1ccc(Cl)cc1`, the growth with MOLT-4 leukemia was 20.7% (inactive); with SR leukemia, -28.8% (active); in the experiment on OVCAR-8 ovarian, 96.6% (inactive); in the experiment on OVCAR-5 ovarian, 66.6% (inactive); in the experiment on OVCAR-4 ovarian, 89.2% (inactive); in the experiment with SK-OV-3 ovarian, 108% (inactive). For the same compound, the growth with OVCAR-3 ovarian is 68.9% (inactive); with HS 578T breast it was 115% (inactive); with NCI/ADR-RES ovarian, 94.5% (inactive); with T-47D breast, 67.8% (inactive); in the experiment with BT-549 breast it was 116% (inactive); with MDA-MB-435 melanoma it was 87% (inactive). Moreover, the growth in the experiment with SW-620 colon was 9.26% (active); in the experiment on MCF7 breast, 45% (inactive); in the experiment with HCT-116 colon it was 54.4% (inactive); in the experiment on HCC-2998 colon, 112% (inactive); in the experiment with KM12 colon, 102% (inactive).
For `C[C@]12CC[C@H]3[C@@H](CCC4=CC(=O)CC[C@@H]43)[C@@H]1CC[C@@H]2OC(=O)N(CCCl)N=O`, the growth is 12.8% (inactive) in the experiment on MOLT-4 leukemia; 5.42% (active) in the experiment on RPMI-8226 leukemia; 54.3% (inactive) with OVCAR-8 ovarian; 108% (inactive) in the experiment on OVCAR-5 ovarian; 84.8% (inactive) in the experiment on OVCAR-4 ovarian; 46.7% (inactive) in the experiment on SK-OV-3 ovarian. The growth in the experiment with IGROV1 ovarian was -2.36% (active); in the experiment on OVCAR-3 ovarian it was 89.9% (inactive); in the experiment with HS 578T breast, 69.7% (inactive); in the experiment on NCI/ADR-RES ovarian, 49% (inactive); with T-47D breast it was 54.2% (inactive); in the experiment with BT-549 breast, 66.6% (inactive). Moreover, the growth in the experiment with MDA-MB-435 melanoma is 68.5% (inactive); in the experiment on SW-620 colon, 52.5% (inactive); with MCF7 breast, 58.4% (inactive); in the experiment on HCT-116 colon it was 51.7% (inactive); in the experiment with HCC-2998 colon, 58.1% (inactive); in the experiment on KM12 colon, 28.2% (inactive).
